Results from PubChem BioAssay.
Measured potencies and affinities stand elsewhere. Activity calls are given as the source filed them. The rule behind the calls is not given here.

These compounds were tested against Plasmodium falciparum protein kinase 6 (PK6, PF3D7_1337100) (UniProt Q8IDW1) (assay: PfPK6 kinase inhibitors, biochemical, TCAMS library (AID 1159586)). Conditions: recombinant PfPK6, Kinase-Glo ATP depletion luminescence.
Sequence of Plasmodium falciparum protein kinase 6 (PK6, PF3D7_1337100) (Q8IDW1 1-305): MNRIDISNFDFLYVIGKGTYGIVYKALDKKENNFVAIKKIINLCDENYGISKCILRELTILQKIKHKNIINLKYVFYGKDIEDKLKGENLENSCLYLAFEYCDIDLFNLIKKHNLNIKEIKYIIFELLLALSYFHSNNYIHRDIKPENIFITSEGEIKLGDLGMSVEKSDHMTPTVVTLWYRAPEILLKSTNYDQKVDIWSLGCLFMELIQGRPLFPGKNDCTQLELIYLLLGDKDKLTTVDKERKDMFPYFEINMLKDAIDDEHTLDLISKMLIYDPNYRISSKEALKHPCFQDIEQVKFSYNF

outcome, inactive:
c1ccc(CN2CCC(Nc3ccc(-c4cn[nH]c4-c4ccccn4)nc3)CC2)cc1
CN1CCN(c2cc3c(cc2Cl)CCN3C(=O)Cc2ccc(NC(=O)Nc3cccc4ccccc34)cc2)CC1
O=C(CCC1CCCCC1=O)c1ccccc1 (centres undefined)
CCOc1c(C)cc(C(F)(F)F)cc1CNCCCNc1cc(=O)c2ccccc2[nH]1
CCc1cn2c3c(cc(C(=O)N[C@@H](Cc4ccccc4)[C@H](O)CNC4CCCC4)cc13)N(C)S(=O)(=O)CC2
COc1ccc(NC(=O)[C@H](CC(C)C)Nc2cc(C)nc(NCCc3ccc(F)cc3)n2)cc1
CN(C)CCN(C)Cc1ccc(-c2ccc(NC(=O)c3ccc(Cl)cc3)cc2)cc1
Cc1cc(-c2cc3nc4c(c(=O)n3[nH]2)CCCC4)c(C)o1
CC(C)NCC(=O)Nc1cccc(C(=O)Nc2cccc(C(F)(F)F)c2)c1
Cn1c(NC(=O)C2CCC(CNC(=O)c3ccc(O)c(-c4ccc(Cl)c(Cl)c4)c3)CC2)nc2ccccc21 (centres undefined)
O=C(Nc1ccc(OC2CCN(Cc3ccsc3)C2)c(Cl)c1)c1ccco1 (centres undefined)
O=c1[nH]c2c(c(O)c1[N+](=O)[O-])CCC2
COc1cc(OC)c2c(C)cc(NCCCn3ccnc3)nc2c1
CN1CCCN(Cc2cccc(-c3cccc(NC(=O)c4cccc(C#N)c4)c3)c2)CC1
O=C(NCCSCc1c(F)cccc1Cl)c1cnc2c(c1)nc(-c1cnc(-c3ccccc3)[nH]1)n2CCc1cnc[nH]1
O=C(Nc1ccc(Cl)cc1)Nc1ccc(-c2csc(-c3nc4ccccc4[nH]3)c2)cc1
CCOC(=O)C(C(C)=O)C(c1ccccc1)C(C(C)=O)C(=O)OCC (centres undefined)
CN(C)CCCn1c(C(=O)OC(c2ccccc2)c2ccccc2)cc2cc(OCc3ccccc3)ccc21
Cc1noc(C)c1-c1cccc(CNCc2cccc(-c3cccc(-c4nc5ccc(F)cc5[nH]4)c3)c2)c1
CCOc1cc(C(=O)NCCc2ccc(Cl)c(Cl)c2)ccc1-c1nc2ccc(Cl)cc2[nH]1
c1cc(CNCCc2ccncc2)cc(-c2csc(-c3nc4ccccc4[nH]3)c2)c1
CN(C)c1ccc(-c2csc(C(=O)NCC3CCN(Cc4cccc(C(F)(F)F)c4)C3)c2)cc1 (centres undefined)
CC(C)c1ccc(CN2CCC(NC(=O)c3ccc(-c4cccc(F)c4)s3)CC2)cc1
O=C(Cn1c(SCc2cccc(F)c2F)cc(=O)c2ccccc21)N(CCc1cnc[nH]1)Cc1ccc(-c2ccc(C(F)(F)F)cc2)cc1
CCOC(=O)c1c(CCc2ccc(C(F)(F)F)cc2)nc2c(c1-c1ccc(C(=O)N[C@@H](C)c3ccncc3)cc1)C(=O)N1CCC[C@@H]21
CCCCCn1c(Sc2ccc(C#N)c([N+](=O)[O-])c2)nnc1-c1ccc(OC)cc1
c1cc(C2=N[C@H]3CCCC[C@@H]3N2)ccc1OCCCOc1ccc(C2=N[C@@H]3CCCC[C@H]3N2)cc1
O=C(/C=C/c1ccc(Cl)cc1)NCCCCCN1CCN(C(=O)Nc2ccc(Cl)c(C(F)(F)F)c2)CC1
COC(=O)c1cccc(NC(=O)NC2CCN(c3ccnc(Nc4ccc(OC)cc4)n3)C2)c1 (centres undefined)
O=C(NC1CCN(Cc2cccc(C(F)(F)F)c2)CC1)c1ccc(-c2cccc(Cl)c2)s1
CN(C)CCNCc1ccc(-c2cccc(-c3nc4ccccc4[nH]3)c2)cc1
Cc1cc(NN=Cc2ccccn2)c2cc(F)ccc2n1
O=C(/C=C/c1ccc(Cl)c(Cl)c1)NCCCCCN1CC[C@H](NC(=O)Nc2ccc(Oc3ccccc3)cc2)C1
CC1(C)CCC(C)(C)c2c1ccc(C1CCN(CCCCNC(=O)c3ccc(-c4ccc(Cl)cc4)cc3)CC1)c2O
COc1ccc(CCNC(=O)c2cnc3c(c2)nc(-c2cnc(-c4ccccc4)[nH]2)n3CCc2cnc[nH]2)cc1
COc1cc(C)nc2ccc(NC(=O)c3cc(C(F)(F)F)cc(C(F)(F)F)c3)cc12
CCCc1cc(C)ccc1OCCCON1C(NC(=O)OCC)=NC(NC(=O)OCC)=NC1(C)C
O=C(c1ccc(F)c(F)c1)N1CCOC(CCN2CCC(c3ccccc3)CC2)(c2ccc(Cl)c(Cl)c2)C1 (centres undefined)
CC(=O)N(C)/N=C/[C@H](CCc1ccccc1)NC(=O)[C@H](CC(C)C)NC(=O)c1cccc(OCCN2CCOCC2)c1
